Assay results from PubChem BioAssay (EPA / NIEHS).
Inconclusive results are not listed. The source made the active and inactive calls. Rule for the calls, unless noted: active = hit-call score of the fitted dose curve at least 0.9, where 1 is the maximum; inactive = score below 0.9.

Legend:
[1] = target: PGR (gene 5241) (UniProt P06401); assay: TOX21_PR_BLA_Followup_Antagonist_ratio: Tox21 HEK293 Progesterone Receptor (PR) Antagonism Beta-lactamase Follow-Up Assay, Ratio (AID 2283934; active = hit-call score of the fitted dose curve at least 0.9, where 1 is the maximum;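 note: PR-UAS-bla HEK293T cells stimulated with 1 nM R5020 agonist for 16 hr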)
Outline: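 Readout is the blue/green (ch2/ch1) substrate cleavage ratio after 2 hours at room temperature, following 16 hr co-treatment of PR-bla HEK293T cells with compound and 1nM promegestone. Multiplexed CellTiter-Glo viability flags cytotoxicity; DMSO baseline.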

[2] = TOX21_PR_BLA_Followup_Agonist_viability: Viability Assessment in the Tox21 HEK293 Progesterone Receptor (PR) Agonism Beta-lactamase Follow-Up Assay (AID 2283935; active = hit-call score of the fitted dose curve at least 0.9, where 1 is the maximum;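 note: signal loss means lower viability so actives are cytotoxic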)
Outline: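 Run multiplexed with the beta-lactamase FRET read, this endpoint measures ATP by CellTiter-Glo luminescence (30 min, room temperature). PR-UAS-bla HEK293T cells received compound 6 hr after plating and were then incubated 16 hr at 37C in 2% stripped serum.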

[3] = TOX21_PR_BLA_Followup_Antagonist_viability: Viability Assessment in the Tox21 HEK293 Progesterone Receptor (PR) Antagonism Beta-lactamase Follow-Up Assay (AID 2283936; active = hit-call score of the fitted dose curve at least 0.9, where 1 is the maximum;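 note: cells exposed to compound with R5020 agonist for 16 h; hits lower the luminescence signal meaning cytotoxicity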)
Outline: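 PR-UAS-bla HEK293T cells in medium with 2% charcoal-stripped FBS were treated with compounds plus R5020 for 16 hr at 37C. After the beta-lactamase read, CellTiter-Glo was added to the same wells and luminescence read after 30 min at room temperature.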

[4] = target: PGR (gene 5241) (UniProt P06401); assay: TOX21_PR_LUC_Followup_Antagonist: Tox21 HEK293 Progesterone Receptor (PR) Antagonism Luciferase Follow-Up Assay (AID 2283938; active = hit-call score of the fitted dose curve at least 0.9, where 1 is the maximum;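 note: curve fitted upward as signal gain over DMSO baseline despite antagonist label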)
Outline: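 HEK293-PR-A-luc cells, 3,000/well, preincubated 5 h at 37C before compound addition in DMSO; 16 h compound exposure at 37C. ONE-Glo luciferase luminescence read after 30 min at room temperature, fitted relative to DMSO baseline.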

[5] = TOX21_PR_LUC_Followup_Antagonist_viability: Viability Assessment in the Tox21 HEK293 Progesterone Receptor (PR) Antagonism Luciferase Follow-Up Assay (AID 2283940; active = hit-call score of the fitted dose curve at least 0.9, where 1 is the maximum)
Outline: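 Viability counter-readout: cellular ATP measured by luciferase luminescence after 16 h compound exposure at 37C of HEK293-PR-A-luc cells, which had been cultured in charcoal-stripped serum and seeded 5 h beforehand.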

[6] = TOX21_PR_LUC_Followup_Agonist_viability: Viability Assessment in the Tox21 HEK293 Progesterone Receptor (PR) Agonism Luciferase Follow-Up Assay (AID 2283941; active = hit-call score of the fitted dose curve at least 0.9, where 1 is the maximum;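 note: loss of signal means cytotoxicity so actives lower viability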)
Outline: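 Cytotoxicity counter-readout in the PR-A luciferase reporter line HEK293, with 16 h compound exposure at 37C after cells were cultured in charcoal-stripped serum. Cellular ATP quantified by CellTiter-Glo luminescence.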

[7] = target: Thyroid hormone receptor alpha (Rattus norvegicus) + Thyroid hormone receptor beta (Rattus norvegicus) (UniProt P18113+P63059); assay: TOX21_TR_LUC_GH3_Antagonist_Followup: Tox21 GH3 Thyroid Hormone Receptor Antagonism Luciferase Follow-Up Assay (AID 2283942; active = hit-call score of the fitted dose curve at least 0.9, where 1 is the maximum)
Outline: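 In a GH3 luciferase reporter line, test chemicals spanning 92 uM to 5nM final are co-incubated 24 h with 1.0 nM T3. Activity is expressed as relative luminescence units and analysed relative to DMSO.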

[8] = target: THRA (gene 7067) (UniProt P10827); assay: TOX21_TRA_COA_Antagonist_Followup_ratio: Tox21 Thyroid Hormone Receptor alpha Antagonism through Coactivator Recruitment Follow-Up Assay, Ratio (AID 2283953; active = hit-call score of the fitted dose curve at least 0.9, where 1 is the maximum)
Outline: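 GST-TRα LBD 2.5 nM, BSA 0.10%, + cpd; then FITC-SRC-2 peptide 200 nM + Tb-anti-GST Ab 2 nM. TR-FRET ratio 520/495 nm. Norm: DMSO = 0%, T3 = 100%.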

[9] = TOX21_TRB_BLA_Antagonist_Followup_viability: Viability Assessment in the Tox21 Thyroid Hormone Receptor beta Antagonism Beta-lactamase (BLA) Follow-Up Assay (AID 2283961; active = hit-call score of the fitted dose curve at least 0.9, where 1 is the maximum)
Outline: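 HEK293T cells with GAL4-human TRβ LBD and UAS-bla reporter, 3,000 cells/well in 2% charcoal-stripped FBS medium; 11-point concentrations in triplicate, 18 h at 37C. Viability from ATP by CellTiter-Glo luminescence, 30 min RT, same plates.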

[10] = target: THRB (gene 7068) (UniProt P10828); assay: TOX21_TRB_COA_Antagonist_Followup_ratio: Tox21 Thyroid Hormone Receptor beta Antagonism through Coactivator Recruitment Follow-Up Assay, Ratio (AID 2283967; active = hit-call score of the fitted dose curve at least 0.9, where 1 is the maximum)
Outline: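 Coactivator (SRC-2) recruitment to purified GST-TRβ ligand-binding domain is monitored by terbium-to-fluorescein energy transfer, emission ratio 520:495 nm. DMSO wells define 0% and T3 wells 100% activity.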

[11] = TOX21_TR_RXR_BLA_Antagonist_Followup_viability: Viability Assessment in the Tox21 Thyroid Hormone Receptor beta Retinoid X Receptor alpha (RXRa) Antagonism Beta-lactamase (BLA) Follow-Up Assay (AID 2283979; active = hit-call score of the fitted dose curve at least 0.9, where 1 is the maximum)
Outline: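 RXRa-UAS-bla HEK293T cells seeded 2,500/well in phenol red-free DMEM with 2% charcoal-stripped FBS, attached 5 h, then exposed to compounds at 11 concentrations in triplicate for 16 h at 37C/5% CO2. Viability read by CellTiter-Glo ATP luminescence; bidirectional fit versus DMSO.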

[12] = CCTE_Harrill_HTTr_Viability_MCF7: CCTE's 6-hour Cell Viability Assessment for the High-Throughput Transcriptomics (HTTr) Platform, in MCF-7 cells cultured in DMEM + 10% fetal bovine serum, Harrill Lab (AID 2284010)
Outline: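 Propidium iodide exclusion, imaged by high-content analysis, gauged viability after a six-hour exposure across eight concentrations. Cells were MCF-7 grown in DMEM with 10% fetal bovine serum; fits run in both directions against DMSO.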

[13] = CCTE_Harrill_HTTr_Apoptosis_MCF7: CCTE's 6-hour Apoptosis Assessment for the High-Throughput Transcriptomics (HTTr) Platform, in MCF-7 cells cultured in DMEM + 10% fetal bovine serum, Harrill Lab (AID 2284011)
Outline: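 MCF-7 cells in DMEM + 10% FBS exposed 6 h to chemicals over an eight-point dilution series. Caspase-3/7 activation imaged by high-content CellEvent Green staining; fitted bidirectionally versus DMSO.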

[14] = CCTE_Harrill_HTTr_CellCount_MCF7: CCTE's Cell Proliferation Assessment for the High-Throughput Transcriptomics (HTTr) Platform, Harrill Lab (AID 2284012; active = hit-call score of the fitted dose curve at least 0.9, where 1 is the maximum;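 note: cells exposed to compound for six hours; intended direction is loss of nuclei count meaning fewer cells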)
Outline: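 Cell count from high-content imaging of Hoechst-labeled nuclei serves as viability/growth readout. Chemicals were applied to MCF-7 cells in eight concentrations for six hours, with fitting in both directions relative to DMSO.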

Measured: outcome

Chain of PGR (gene 5241) (P06401 whole entry, looked up): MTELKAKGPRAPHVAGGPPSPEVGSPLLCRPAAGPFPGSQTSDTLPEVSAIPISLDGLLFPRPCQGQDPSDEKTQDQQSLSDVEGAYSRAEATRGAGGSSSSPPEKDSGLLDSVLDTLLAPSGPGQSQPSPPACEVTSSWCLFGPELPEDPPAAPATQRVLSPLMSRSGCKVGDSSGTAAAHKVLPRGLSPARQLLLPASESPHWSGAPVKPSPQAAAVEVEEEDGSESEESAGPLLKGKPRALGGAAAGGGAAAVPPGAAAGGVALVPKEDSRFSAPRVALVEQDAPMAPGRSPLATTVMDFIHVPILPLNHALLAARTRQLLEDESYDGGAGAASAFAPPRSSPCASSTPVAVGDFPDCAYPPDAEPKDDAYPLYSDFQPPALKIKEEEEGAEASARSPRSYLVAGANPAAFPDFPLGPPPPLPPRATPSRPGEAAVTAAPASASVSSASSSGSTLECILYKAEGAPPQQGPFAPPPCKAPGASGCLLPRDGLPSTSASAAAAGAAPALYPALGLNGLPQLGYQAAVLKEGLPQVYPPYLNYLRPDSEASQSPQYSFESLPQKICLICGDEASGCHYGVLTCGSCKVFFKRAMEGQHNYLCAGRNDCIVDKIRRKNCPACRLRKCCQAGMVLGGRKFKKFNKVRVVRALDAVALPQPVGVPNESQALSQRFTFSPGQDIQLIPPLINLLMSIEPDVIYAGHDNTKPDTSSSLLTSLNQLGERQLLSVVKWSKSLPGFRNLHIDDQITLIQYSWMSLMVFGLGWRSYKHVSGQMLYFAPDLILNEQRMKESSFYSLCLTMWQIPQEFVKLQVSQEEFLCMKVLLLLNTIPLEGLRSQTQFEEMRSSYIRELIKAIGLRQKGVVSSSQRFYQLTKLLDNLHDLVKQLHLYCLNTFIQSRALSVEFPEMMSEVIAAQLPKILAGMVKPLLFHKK
Chain of THRA (gene 7067) (P10827 whole entry, looked up, the tested form may be a part): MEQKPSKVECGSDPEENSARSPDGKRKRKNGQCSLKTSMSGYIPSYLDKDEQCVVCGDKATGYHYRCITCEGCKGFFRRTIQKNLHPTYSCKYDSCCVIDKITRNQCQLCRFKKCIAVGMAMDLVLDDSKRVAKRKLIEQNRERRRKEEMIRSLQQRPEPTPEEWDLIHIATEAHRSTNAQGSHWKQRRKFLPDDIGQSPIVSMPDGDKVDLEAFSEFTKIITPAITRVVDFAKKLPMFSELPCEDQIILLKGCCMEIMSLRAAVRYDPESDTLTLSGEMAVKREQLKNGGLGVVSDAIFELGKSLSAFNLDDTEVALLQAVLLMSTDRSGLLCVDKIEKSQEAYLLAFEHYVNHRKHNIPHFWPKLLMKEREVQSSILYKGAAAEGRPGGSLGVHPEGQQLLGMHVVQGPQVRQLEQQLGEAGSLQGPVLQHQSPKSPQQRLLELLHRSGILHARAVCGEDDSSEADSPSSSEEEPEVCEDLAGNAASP
Chain of THRB (gene 7068) (P10828 whole entry, looked up, the tested form may be a part): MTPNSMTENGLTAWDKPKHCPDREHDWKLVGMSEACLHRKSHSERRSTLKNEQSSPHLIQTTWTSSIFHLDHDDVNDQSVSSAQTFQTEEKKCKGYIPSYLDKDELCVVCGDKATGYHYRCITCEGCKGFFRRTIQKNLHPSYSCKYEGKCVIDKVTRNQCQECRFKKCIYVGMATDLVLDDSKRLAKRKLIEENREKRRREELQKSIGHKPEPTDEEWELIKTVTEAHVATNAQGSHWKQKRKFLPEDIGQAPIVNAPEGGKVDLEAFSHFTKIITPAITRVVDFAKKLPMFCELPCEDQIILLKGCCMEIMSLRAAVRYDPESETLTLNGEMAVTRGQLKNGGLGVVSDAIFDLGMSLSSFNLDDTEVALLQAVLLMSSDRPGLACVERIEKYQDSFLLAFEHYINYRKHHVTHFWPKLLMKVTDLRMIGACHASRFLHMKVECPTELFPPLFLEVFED

C/C=C1/C(=O)C[C@H]2[C@@H]3CCC4=CC(=O)CC[C@]4(C)[C@H]3CC[C@]12C
not listed: [12] | [13] | [14]
inactive: all other assays above

Nc1c(S(=O)(=O)O)cc(Nc2ccccc2)c2c1C(=O)c1ccccc1C2=O
inactive: [12] | [13] | [14]

O=C(O)c1ccccc1C(=O)OC1CCCCC1
inactive: [12] | [13] | [14]

CN1[C@@H]2CC[C@H]1CC(OC(=O)C(CO)c1ccccc1)C2 (stereo partly drawn)
inactive: [12] | [13] | [14]

C=C1CCC2CC1C2(C)C (stereo not drawn)
inactive: [12] | [13] | [14]

CCC(=O)O[C@H]1[C@H](O[C@@H]2[C@@H](C)[C@H](O[C@H]3C[C@@](C)(OC)[C@@H](O)[C@H](C)O3)[C@@H](C)C(=O)O[C@H](CC)[C@@](C)(O)[C@H](O)[C@@H](C)C(=O)[C@H](C)C[C@@]2(C)O)O[C@H](C)C[C@@H]1N(C)C
inactive: [12] | [13] | [14]

C/C(=C\c1ccc(C(=O)O)cc1)c1ccc2c(c1)C(C)(C)CCC2(C)C
inactive: [12] | [13] | [14]

OCCS
inactive: [12] | [13] | [14]

CCOC(=O)c1ccccc1C(=O)O
inactive: [12] | [13]

CCCCc1nc(Cl)c(CO)n1Cc1ccc(-c2ccccc2-c2nnn[nH]2)cc1
inactive: [12] | [13] | [14]

O=c1ccc2ccc(O)cc2o1
inactive: [12] | [13] | [14]

CCOc1ccc2ccccc2c1
inactive: [12] | [13] | [14]

CC1=CC(=O)C(C(C)C)CC1 (stereo not drawn)
inactive: [12] | [13] | [14]

CCCCN1C(=O)c2ccccc2C1=O
inactive: [12] | [13]

CCOC(=O)C(C)CC (stereo not drawn)
inactive: [12] | [13]

Cc1cc(N=Nc2c(O)ccc3ccccc23)c(S(=O)(=O)O)cc1Cl
inactive: [12] | [13] | [14]

CCCCOC(=O)/C=C/C(=O)OCCCC
inactive: [12] | [13]

CCCCCCCCCCCC[N+](C)(C)[O-]
inactive: [12] | [13]

NCCNCCNCCNCCN
inactive: [12] | [13] | [14]

CC(CC(C)(C)C)CC(C)(C)C
inactive: [12] | [13] | [14]

CC1CN(c2cc3c(cc2F)c(=O)c(C(=O)O)cn3-c2ccc(F)cc2F)CCN1 (stereo not drawn)
inactive: [12] | [13] | [14]

CCOCCOC(=O)C=Cc1ccc(OC)cc1
inactive: [12] | [13] | [14]

OCCC1CCCCN1 (stereo not drawn)
inactive: [12] | [13]

Cc1ncc(C[n+]2csc(CCO)c2C)c(N)n1
inactive: [12] | [13] | [14]

O=c1cc(-c2ccccc2)oc2c1ccc1ccccc12
inactive: [12] | [13] | [14]

CO[Si](OC)OC
inactive: [12] | [13] | [14]

CC(=O)c1cccc2ccccc12
inactive: [12] | [13]

CC(=O)C(O)O
inactive: [12] | [13] | [14]

C=O.C=O.C=O.C=O.C=O.[Fe]
inactive: [12] | [13]

O=C[C@H](O)[C@@H](O)[C@@H](O)CO
inactive: [12] | [13] | [14]

Cc1ccc2[nH]c3cc4c(=O)c5cc(C)ccc5[nH]c4cc3c(=O)c2c1
inactive: [12] | [13] | [14]
